{"source": "PubChem BioAssay (Tox21)", "note": "Inconclusive results are not listed. Active and inactive are the calls of the source. Calls come from the whole dose curve; as a rule, active = well fitted cell-killing curve with a large enough effect in the repeat runs; inconclusive = weak or mixed curves, or effect the other way; inactive = flat fitted curve, though single readings scatter. % is set by controls: 0 for no effect and ±100 for the full control effect; potency is the fitted concentration of half-maximal effect."}
{"assay": "qHTS RealTime-Glo MT Cell Viability Assay in HEK293 cells - 16 hour (AID 1224872); note: nearly all actives have a fitted effect of over 50% in size; for activity change, negative = cytotoxicity: top concentration of the series differs between compounds", "conditions": "RealTime-Glo luminescence; series mostly up to 76.8 µM; activity change, negative = cytotoxicity: at the top concentration", "from_the_text": "National Center for Advancing Translational Sciences [NCATS]\nNIH Chemical Genomics Center [NCGC]\nU.S. Environmental Protection Agency [EPA]\nNational Institutes of Environmental Health Sciences [NIEHS]\nNational Toxicology Program [NTP]\nU.S. Food and Drug Administration [FDA]\nMeasure of cell viability is critical in the cell-base assay. Analysis of cell viability is necessary for the characterization of cell responses to cytotoxic drugs and environmental stress. A RealTime-Glo MT Cell Viability Assay to monitor cell viability in real time of continues cell culture during 40 hours of compound treatment was used to screen Tox21 10K library compounds in Hek293 cells. The RealTime-Glo MT Cell Viability Assay is a nonlytic, homogeneous, bioluminescent method to measure cell viability in real time using a simple, plate-based method. The assay involves adding NanoLuc luciferase and a cell-permeant prosubstrate to cells in culture. Viable cells reduce the proprietary prosubstrate to generate a substrate for NanoLuc luciferase. This substrate diffuses from cells into the surrounding culture medium, where it is rapidly used by the NanoLuc Enzyme to produce a luminescent signal. The signal correlates with the number of viable cells, making the assay well suited for cytotoxicity studies.\nTox21 Assay Protocol Summary:\nThe mixture of Hek293 cell suspension and reagents were dispensed at 600cells/6 ul/well in 1536-well tissue culture treated black solid bottom plates using a Multidrop dispenser. After the assay plates were incubated at a 37 C/5% CO2 incubator for 5 hours, 23 nL of compounds dissolved in DMSO, positive and negative controls was transferred to the assay plate by a pintool work station. The plates were incubated at 37 C for 40 hours. The luminescence intensity were measured at 0h, 8h, 16h, 24h, 32h and 40h time points using ViewLux plate reader during compound treatment."}
{"smiles": "CCCCCCCCN(C)CCCCCCCC", "activity change, negative = cytotoxicity": "4.43% (inactive)"}
{"smiles": "CC1CCN(CCCC(=O)c2ccc(F)cc2)CC1", "activity change, negative = cytotoxicity": "-0.0902% [at 35.3 µM] (inactive)"}
{"smiles": "CCOC(=O)Cn1c(=O)sc2cccc(Cl)c21", "activity change, negative = cytotoxicity": "-19.2% (inactive)"}
{"smiles": "CC(C)[C@H](N)C(=O)OCCOCn1cnc2c(=O)[nH]c(N)nc21", "activity change, negative = cytotoxicity": "0.299% [at 35.3 µM] (inactive)"}
{"smiles": "C1COCCO1", "activity change, negative = cytotoxicity": "4.78% (inactive)"}
{"smiles": "COc1ccc(NC(C)=O)cc1", "activity change, negative = cytotoxicity": "0.239% (inactive)"}
{"smiles": "CCCC(C)C(=O)O", "note": "(stereo not given)", "activity change, negative = cytotoxicity": "-0.224% (inactive)"}
{"smiles": "NC(=O)c1ncn([C@@H]2O[C@H](CO)[C@@H](O)[C@H]2O)c1N", "activity change, negative = cytotoxicity": "-2.92% [at 35.3 µM] (inactive)"}
{"smiles": "CCCC=O", "activity change, negative = cytotoxicity": "2.89% (inactive)"}
{"smiles": "CCCCN(CCO)CCO", "activity change, negative = cytotoxicity": "7.34% (inactive)"}
{"smiles": "CCCC(=O)O[C@]1(C(=O)CCl)[C@@H](C)C[C@H]2[C@@H]3CCC4=CC(=O)C=C[C@]4(C)[C@@]3(F)C(=O)C[C@@]21C", "activity change, negative = cytotoxicity": "-18.8% [at 35.3 µM] (inactive)"}
{"smiles": "CC1=CC(=O)CCC1", "activity change, negative = cytotoxicity": "6.53% (inactive)"}
{"smiles": "CC(C)c1cccc(C(C)C)c1N", "activity change, negative = cytotoxicity": "-0.774% (inactive)"}
{"smiles": "CCCC(C)CO", "note": "(stereo not given)", "activity change, negative = cytotoxicity": "10.4% (inactive)"}
{"smiles": "CSc1nc(NC2CC2)nc(NC(C)(C)C)n1", "Potency": "24.5 µM (active)"}
{"smiles": "CC(C)(O)c1ccccc1", "activity change, negative = cytotoxicity": "-13% (inactive)"}
{"smiles": "c1ccc2cnncc2c1", "activity change, negative = cytotoxicity": "7.76% (inactive)"}
{"smiles": "CCC(C(=O)NC(N)=O)c1ccccc1", "note": "(stereo not given)", "activity change, negative = cytotoxicity": "11.1% (inactive)"}
{"smiles": "CCOC(=O)[C@H](CCc1ccccc1)N[C@@H](C)C(=O)N1CCC[C@H]1C(=O)O", "activity change, negative = cytotoxicity": "4.11% [at 35.3 µM] (inactive)"}
{"smiles": "CCCCCN(CCCCC)C(=O)C(CCC(=O)O)NC(=O)c1ccc(Cl)c(Cl)c1", "note": "(stereo not given)", "activity change, negative = cytotoxicity": "-4.27% [at 35.3 µM] (inactive)"}
{"smiles": "c1ccc(SCCSc2ccccc2)cc1", "activity change, negative = cytotoxicity": "3.45% (inactive)"}
{"smiles": "CCCCCCCCCCC1CO1", "note": "(stereo not given)", "activity change, negative = cytotoxicity": "8.96% (inactive)"}
{"smiles": "CC(C)CCOC(=O)CC(C)C", "activity change, negative = cytotoxicity": "22.8% (inactive)"}
{"smiles": "CCCc1ccc(N)cc1", "activity change, negative = cytotoxicity": "-2.97% (inactive)"}
{"smiles": "Nc1cc(C(Cl)=C(Cl)Cl)c(S(N)(=O)=O)cc1S(N)(=O)=O", "activity change, negative = cytotoxicity": "5.04% [at 35.3 µM] (inactive)"}
{"smiles": "CC(C)c1ccc2oc3nc(N)c(C(=O)O)cc3c(=O)c2c1", "activity change, negative = cytotoxicity": "17.6% [at 35.3 µM] (inactive)"}
{"smiles": "CCN1CCCC1CNC(=O)c1cc(S(N)(=O)=O)ccc1OC", "note": "(stereo not given)", "activity change, negative = cytotoxicity": "-10.5% (inactive)"}
{"smiles": "O=C(O)C(O)[C@H](O)[C@@H](O)[C@H](O)[C@H](O)CO", "note": "(stereo not given in full)", "activity change, negative = cytotoxicity": "-11.8% (inactive)"}
{"smiles": "Fc1ccccc1-c1ccccc1", "activity change, negative = cytotoxicity": "-26.6% (inactive)"}
{"smiles": "CC(C)(O)C(=O)c1ccc(OCCO)cc1", "activity change, negative = cytotoxicity": "-0.943% (inactive)"}
{"smiles": "Nc1[nH]c(=O)ncc1F", "activity change, negative = cytotoxicity": "2.06% [at 35.3 µM] (inactive)"}
{"smiles": "C=CCn1c(=O)n([C@@H]2O[C@H](CO)[C@@H](O)[C@H]2O)c2nc(N)[nH]c(=O)c21", "activity change, negative = cytotoxicity": "6.05% [at 35.3 µM] (inactive)"}
{"smiles": "CSc1ccc(C=O)cc1", "activity change, negative = cytotoxicity": "-0.92% (inactive)"}
{"smiles": "COCCOC(=O)CC#N", "activity change, negative = cytotoxicity": "-2.1% (inactive)"}
{"smiles": "COc1cc(C(=O)N2CCOCC2)cc(OC)c1OC", "activity change, negative = cytotoxicity": "9.97% [at 35.3 µM] (inactive)"}
{"smiles": "Oc1cc(O)c2c(c1)O[C@H](c1ccc(O)c(O)c1)[C@H](O)C2", "activity change, negative = cytotoxicity": "-0.0749% [at 35.3 µM] (inactive)"}
{"smiles": "NC(=O)c1ncn([C@@H]2O[C@H](CO)[C@@H](O)[C@H]2O)c1O", "activity change, negative = cytotoxicity": "6.3% [at 35.3 µM] (inactive)"}
{"smiles": "COC(=O)C1=C(C)NC(C)=C(C(=O)OCC(C)=O)C1c1ccccc1[N+](=O)[O-]", "note": "(stereo not given)", "activity change, negative = cytotoxicity": "-3.32% [at 35.3 µM] (inactive)"}
{"smiles": "CC(C)c1cccc(O)c1", "activity change, negative = cytotoxicity": "17.1% (inactive)"}
{"smiles": "NC(=S)Nc1cccc2ccccc12", "activity change, negative = cytotoxicity": "14.8% [at 6.97 µM] (inactive)"}
